Assay outcomes (PubChem)
Hits are enriched below; roughly 2.4% of the tested compounds scored in any of these assays.
D2 antag – D2 dopamine receptor (human) antagonism; P14416; HEK293 TREx D2 cells, calcium flux, dopamine EC80; inhibition, % at 10 µM; actives 2% (n = 340,000); AID 485344; in the data active = inhibition above about 30%; inactive = below that, where a call was filed; also: 0% is about no effect
Target sequence (P14416 whole entry, looked up): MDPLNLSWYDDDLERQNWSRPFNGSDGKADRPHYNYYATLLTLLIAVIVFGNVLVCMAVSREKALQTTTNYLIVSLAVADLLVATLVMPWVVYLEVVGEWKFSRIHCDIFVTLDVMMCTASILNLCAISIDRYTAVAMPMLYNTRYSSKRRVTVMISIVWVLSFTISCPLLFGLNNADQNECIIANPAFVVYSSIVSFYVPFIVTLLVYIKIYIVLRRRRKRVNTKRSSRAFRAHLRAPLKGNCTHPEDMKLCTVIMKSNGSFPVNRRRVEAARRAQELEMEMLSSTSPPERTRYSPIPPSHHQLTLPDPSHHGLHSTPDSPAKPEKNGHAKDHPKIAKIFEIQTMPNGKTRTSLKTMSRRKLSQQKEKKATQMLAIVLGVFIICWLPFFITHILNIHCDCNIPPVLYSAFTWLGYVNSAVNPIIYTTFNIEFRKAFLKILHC
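Calcium mobilization kinetics were recorded at 1 s intervals in tetracycline-induced HEK293 T-REx D2 cells, first for 180 s after compound addition and then 180 s after EC80 dopamine.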
D2 ag-1 – activates the human D2 dopamine receptor | P14416 | DiscoveRx PathHunter D2 beta-arrestin, luminescence, 90 min; 100% = 57 uM dopamine signal | activation, % (test concentration not listed) | actives 0.084% (n = 360,000) | AID 624465; in the data active = activation above about 40%; inconclusive = between about 15% and that limit
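Agonist mode: compounds alone added to overnight-plated D2 PathHunter cells for 90 min at 37 C, with 57 uM final dopamine (EC100) defining full response. Beta-arrestin recruitment detected by chemiluminescent reagent, read after 1 h at ambient temperature.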
D2 PAM-1 – D2 dopamine receptor (human) potentiation; actives 0.34% (n = 340,000); HEK293 T-REx D2, calcium flux, EC20 dopamine potentiation; potentiation, % at 10 µM;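 active = potentiation over 3 SD above the plate norm, cut at about 30% in these data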; also: 0% is about no effect
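Tetracycline-induced HEK293 T-REx cells force-coupled to calcium signalling expressed D2; compounds were pin-added after a 10 s baseline, read kinetically 180 s, then an EC20 dopamine challenge followed with a further 180 s calcium read.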
D2 ag-2 – agonists of human D2 dopamine receptor; HEK293 T-REx D2 cells, calcium flux agonist mode; activation, % at 2 µM; P14416; AID 485358; actives 0.53% (n = 340,000);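 active = activation over 3 SD above normal in the single-dose calcium agonist read, cut at about 30% in these data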; also: 0% is about no effect
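Tetracycline-induced HEK293 T-REx cells with force-coupled D2 receptor, plated overnight at 30 C, loaded with no-wash calcium dye. After a 10 s baseline, compound was pin-added and calcium flux read kinetically for 180 s; calcium rises flagged agonists.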
D2 PAM-2 – human D2 receptor positive allosteric modulation; actives 0.23% (n = 360,000); AID 624464; P14416; potentiation, % (concentration not given with the values); DiscoveRx D2 beta-arrestin cells, luminescence, 90 min; 100% = 57 uM dopamine signal; in the data active = potentiation above about 50%; inconclusive = mostly about 30% to 49%
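PathHunter beta-arrestin assay in DiscoveRx D2 cells. Compounds were added with an EC20 of dopamine (50 nM final) for 90 min at 37 deg C. Luminescence was read 1 h after detection reagent, with 57 uM dopamine as the EC100 control.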
* hit, by the source's call; ? = inconclusive; / = not tested or not shown.

SMILES	D2 antag	D2 ag-1	D2 PAM-1	D2 ag-2	D2 PAM-2
CCCCCCNCc1ccc(Br)cc1	30*	-2	-21	0	-27
C=CCOc1ccccc1CNCCCN1CCOCC1	-5	-1	37*	0	-12
CC(=O)Nc1ccc(S(=O)(=O)N2CCN(Cc3csc(C)n3)CC2)cc1	-7	-5	9	0	53*
COc1ccc(CCCNC(=O)C2(C)Cc3c(-c4cccc(C(N)=O)c4)ccnc3O2)cc1 (stereo not drawn)	/	76*	/	/	27
O=C(CNc1ccccc1)N/N=C/c1ccc2c(c1)OCCO2	0	2	-3	0	6
Cc1cc(C)cc(NC(=O)COC(=O)c2ccc(CN3CCCC3=O)cc2)c1	3	0	0	0	-3
C[N+](C)(C)CCOC(=O)CCC(=O)OCC[N+](C)(C)C	/	-5	/	/	1
O=C(CCN1C(=O)C2C3C=CC(C3)C2C1=O)N1CC(=O)N(CCc2ccccc2)C(=O)C1 (stereo not drawn)	31*	-4	21	1	-20
CCOc1ccc(Br)cc1C1C(C(=O)OC)=C(C)NC2=C1C(=O)c1ccccc12 (stereo not drawn)	/	/	-1	0	/
Fc1ccc(N2CCN(Cc3nnc(-c4ccccc4Cl)o3)CC2)cc1	/	/	-8	0	/
CCOC(=O)c1cccc(NC(=O)COc2ccc([N+](=O)[O-])cc2)c1	/	0	/	/	-17
CCOCC(=O)Nc1nnc(COC)s1	31*	0	8	0	-8
O=C(CCS(=O)(=O)c1cccc2nsnc12)N1CCN(C(=O)c2ccco2)CC1	11	-7	-6	0	-10
CN(C)CCNc1ncnc2c1sc1nc(N3CCCC3)c3c(c12)CC(C)(C)OC3	-1	0	-18	2	-18
Cc1ccc(S(=O)(=O)Nc2ccc(N3CCN(C)CC3)nc2)cc1	4	-7	-14	-1	-21
COc1ccc2c(C#N)c3ccccn3c2c1	-2	7	-2	4	70*
Cc1cc(C)n(CCNC(=O)c2ccco2)n1	-11	-1	31*	0	1
CCOc1ccccc1C(=O)NC1CCN(Cc2ccccc2)CC1	89*	2	-26	1	-13
Cc1cccc(NC(=O)C(=O)NCC(c2ccc3c(c2)OCO3)N2CCOCC2)c1C (stereo not drawn)	/	/	3	1	/
O=C(CN1CCc2ccccc2C1)Nc1ccccc1C(F)(F)F	4	13	-4	34*	-2
CCOC(=O)N1CCC(NC(=O)C(NS(=O)(=O)c2cccc3nsnc23)c2ccccc2)CC1 (stereo not drawn)	7	4	1	-1	-6
CCOC(=O)/C(=C/C=C1\Sc2cc(C)c(C)cc2N1CC)C(C)=O	29	6	31*	84*	-12
CCc1ccc(S(=O)(=O)c2nnn3c2nc(Nc2ccc(C)c(Cl)c2)c2sccc23)cc1	/	/	-7	0	/
CCOc1ccc(C(=O)NCc2ccncc2)cc1OCC	34*	-1	-24	1	-41
COc1cccc(NC(=O)CN(C)C(=O)c2cccc(NS(=O)(=O)c3ccc(Br)cc3)c2)c1	/	-1	/	/	-3
SMILES	D2 antag	D2 ag-1	D2 PAM-1	D2 ag-2	D2 PAM-2
CCCOc1ccc(-c2nonc2NC(=O)c2ccco2)cc1OCCC	/	/	-2	-1	/
Cc1ccc(/C=N/n2cnc3sc(C)c(C)c3c2=O)o1	-4	-2	47*	0	-5
CCN(CC)c1ccc(/C=C/C(=O)C2C(=O)C=C(C)OC2=O)cc1 (stereo not drawn)	50*	-1	/	83*	-1
CC(C)(C)OC(=O)N1CCC(CC2CC(c3cccc(Br)c3)=NO2)(C(=O)NCC2CCCCC2)CC1 (stereo not drawn)	-15	-2	-7	0	-8
CN(CCCNC(=O)c1cc2c(=O)n(C)c3ccccc3c2s1)Cc1ccccc1	/	/	-9	0	/
CCc1ccc(C2c3c(n[nH]c3C)C(=O)N2c2ccc(C)cc2)cc1 (stereo not drawn)	/	/	9	0	/
COc1ccc(CNC(=O)CCc2c(C)c3cc4c(C)c(C)oc4cc3oc2=O)cc1	/	/	10	-1	/
Cc1ccccc1CNC(=O)CCSCc1cnn(-c2ccccc2)c1-n1cccc1	/	/	/	-1	/
Cc1ccc(S(=O)(=O)NC(=O)NN2CCCCCC2)cc1	34*	-5	3	2	-12
O=C(Nc1ccc(N2CCN(Cc3ccccc3Cl)CC2)cc1)c1cccnc1	15	0	-3	1	-6
O=C(NCCc1ccc(F)cc1)C(=O)NCC(c1cccs1)S(=O)(=O)c1ccccc1 (stereo not drawn)	/	/	7	0	/
COc1ccc2ccccc2c1/C=N/NC(=O)c1nnn(-c2nonc2N)c1C(C)C	35*	0	-6	1	-29
CC(=O)N1CCc2c(sc3c2c(=O)n(-c2ccc(C)cc2)c(=O)n3CC(=O)Nc2ccccc2)C1	/	/	21	1	/
Cc1ccc(NC(=O)CN(C)C(=O)c2ccc(COc3ccccc3)cc2)cc1	-2	-5	-1	-1	0
O=C(Nc1ccc2oc(-c3ccccc3)nc2c1)c1cc(-n2cnnc2)ccc1Cl	/	4	/	/	0
CCOC(=O)C1=C(O)C(=O)N(c2ccccc2)C1c1cccc([N+](=O)[O-])c1 (stereo not drawn)	33*	0	-3	0	-13
COc1ccc(C(C#N)(CCC#N)CCC#N)cc1OC	80*	-2	-24	2	-20
COc1ccc(-c2noc(CNC(=O)c3ccccc3Br)n2)cc1	/	/	-5	/	/
Cc1c(Cl)ccc2sc(NC(=O)c3ccc(S(=O)(=O)N4CCCC4)cc3)nc12	/	/	-4	0	/
COc1ccc(Cl)cc1NC(=S)N1CCN(c2ncccn2)CC1	12	2	5	12	-2
O=C(NCc1cccnc1)c1ccc(COc2ccccc2Br)cc1	53*	5	-22	-2	-11
Cc1ccc(C(=O)NCC(c2ccco2)N2CCCCC2)s1 (stereo not drawn)	36*	-1	-14	0	-30
Cc1sc2nc(CSC(C)C(=O)NC3(C#N)CCCCC3)[nH]c(=O)c2c1C (stereo not drawn)	38*	-7	-6	0	-28
COc1ccc(S(=O)(=O)N2CCOC23CCN(C(=O)c2ccccc2Br)CC3)cc1	26	-3	71*	0	-4
Cn1c(=O)[nH]c(=O)c2c1nc(N1CCOCC1)n2CCN1CCOCC1	-6	-4	3	1	-3
CCN(C(=O)Cn1nc(Cc2cccnc2)c2ccccc2c1=O)c1ccccc1F	/	/	3	/	/
CCCn1c(Nc2ccccc2)nc2ccccc21	-17	-6	-5	0	-31
COc1ccc(CNC(=O)NCc2ccc(OC)c(OC)c2)cc1OC	3	-4	-8	0	1
Cc1nc2ccc(S(=O)(=O)NC(C(=O)N3CCN(c4ccc(Cl)cc4)CC3)C(C)C)cc2s1 (stereo not drawn)	/	/	10	0	/
CN(C)CCNC(=O)c1cc2c(=O)n(C)c3ccccc3c2n1C	9	2	33*	2	-3
